What is called inhibition is the change of the read-out against control, counted positive when it falls.

The campaign covered roughly 1,500 compounds. About 950 (63%) were called active. Rule as the data show it: active = inhibition above about 25%; inactive = the rest. So high a share suggests a set chosen from earlier hits. Only a sample is shown.

This experiment concerns the target Major prion protein (Homo sapiens) (UniProt P04156). Kind of experiment: cell surface PrPC inhibition, TR-FRET confirmation, confirmation, cell-based, TR-FRET (AID 743200). The following applies: cell surface PrPC level, at 13.8 µM, hits give high values. A general note: In TR-FRET formats the signal depends on donor and acceptor labels being close together.
In the case of `CCCc1nc(SCC(=O)Nc2ccc(S(=O)(=O)N(C)C)cc2)c2ccccc2n1`, the inhibition was 90.7% (active). Turning to `CN(C)CCNC(=O)c1ccc(Cl)c2cc3ccccc3nc12`, the inhibition was 45.2% (active). Turning to `Fc1ccc2[nH]c3c(N4CCSCC4)ncnc3c2c1`, the inhibition was 35.3% (active).

As for `N#C/C=C1\Sc2ccccc2C(=O)N1CC(=O)N1CCN(S(=O)(=O)c2ccccc2)CC1`, the inhibition was 67.5% (active). As for `O=C(Nc1ccc(C2CC2(Cl)Cl)cc1)c1cccc([N+](=O)[O-])c1` (stereo not drawn), the inhibition was 24.7% (active).

`CC(=O)N1CCCc2cc(S(=O)(=O)N3CCCC(C(=O)N4CCN(c5cccc(Cl)c5)CC4)C3)ccc21` (stereo not drawn): the inhibition is 38.3% (active).

With `O=C(Oc1ccccc1)Oc1ccc2c(c1)oc(=O)c1ccccc12`, the inhibition was 40.9% (active). For `O=C(c1ccc(F)cc1)c1cn(Cc2ccc(F)cc2)c2cc3c(cc2c1=O)OCCO3`, the inhibition was 90.5% (active). As to `O=C(Nc1cccn(Cc2ccccc2Cl)c1=O)NC1CCCCC1`, the inhibition is 15.9% (inactive). On to `CCCCCCCCn1c2c(c(=N)c3c1CCC3)CCCC2`, for which the inhibition was 44.9% (active). With `Cn1c(=S)sc2ccc3ccccc3c21`, the inhibition was 75.4% (active).

Consider `CCCCCCCCCCCCn1ccc(=N)cc1`, for which the inhibition was 38.5% (active). For the compound `CCC(C)(O)C(=O)OC1C(=O)OC2CC3C(C)=CC(=O)C(O)C3(C)C3C4(O)OCC23C1C(C)C4O` (stereo not drawn), the inhibition was 98.8% (active). For `CC(=O)c1nc(N2C(=O)C3CC=C(C)CC3C2=O)sc1C` (stereo not drawn), the inhibition is 18% (inactive). On to `COc1ccc(C(=O)Nc2nc(-c3ccc(S(=O)(=O)N4CCOCC4)cc3)cs2)cc1`, for which the inhibition is 27.4% (active). Regarding `Cc1cccc(NC(=O)c2nc(S(=O)(=O)Cc3ccccc3)ncc2Cl)c1`, the inhibition was 39.3% (active). Consider `COc1ccc(OC)c(NC(=O)c2cc(-c3cc(F)ccc3OCC3CCCO3)n[nH]2)c1` (stereo not drawn), for which the inhibition was 10.2% (inactive). The same measure for `Cc1nc(/N=C(\N)NC(=O)NC2CCCCC2)nc2ccccc12`: 29.3% (active). `CC(=O)c1sc2nc(SCC(=O)N3CCCCC3)[nH]c(=O)c2c1C`: the inhibition is 28.8% (active).

On to `Cc1sc2ncnc(SCC(=O)Nc3ccc(CN4CCCC4)cc3)c2c1C`, for which the inhibition is 53.1% (active). As to `Cc1ccc(Oc2cnn(-c3ccccc3)c(=O)c2Br)cc1`, the inhibition is 51.9% (active). On to `O=C(/C=C/c1ccc([N+](=O)[O-])o1)NNC(=O)c1ccc(F)cc1`, for which the inhibition was 64.6% (active). As to `CCCOc1ccc(C2C(C(=O)c3ccc(C)o3)=C(O)C(=O)N2CCCn2ccnc2)cc1` (stereo not drawn), the inhibition is 52.6% (active). Turning to `CC(=O)N1c2ccc(S(=O)(=O)N3CCCC(C(=O)Nc4cccc(F)c4)C3)cc2CC1C` (stereo not drawn), the inhibition was 49.1% (active).

On to `Cc1cccc(CS(=O)(=O)c2ncc(Cl)c(C(=O)Nc3ccc(F)cc3)n2)c1`, for which the inhibition was 15.9% (inactive).

For the compound `N#Cc1c(-c2cccs2)nc(SCC(=O)c2ccc(Br)cc2)[nH]c1=O`, the inhibition was 74.2% (active). In the case of `O=C(Nc1ccc(N2CCN(C(=O)c3ccccc3)CC2)c(Cl)c1)c1cccnc1`, the inhibition is 12.3% (inactive). `CCOC(=O)c1c(-c2ccccc2)oc2cc(Br)c(O)cc12`: the inhibition is 90.9% (active). On to `COc1ccc2c(Cl)c(-c3nnco3)sc2c1`, for which the inhibition is 37.6% (active). With `COc1ccc(NC(=O)COC(=O)CNC(=O)C2CCCCC2)cc1` the figure was 3.04% (inactive). Turning to `Cc1ccc(NC(=O)c2sc3nc(N)c(C#N)cc3c2N)cc1`, the inhibition is 35.3% (active). With `CCOC(=O)c1c(C)[nH]c(=S)c(C#N)c1-c1ccccc1` the figure was 43.5% (active).

For `Cc1ccsc1C(=O)OCC(=O)Nc1cccc(F)c1`, the inhibition was 8.25% (inactive). With `CO[C@H]([C@H](C)/C=C/N(C)C=O)[C@@H](C)C(=O)CC[C@H](C)[C@H](O)[C@H](C)[C@H]1OC(=O)/C=C/C(C)=C/[C@H](O)[C@H](OC)C[C@@H]2C=CC[C@@H](C[C@H](OC)[C@@]3(CO3)[C@@H](OC)C[C@@H](OC)[C@@H]1C)O2`, the inhibition was 32.5% (active). As to `Cc1ccc(CSc2ccc(S(=O)(=O)N3CCCCC3)cn2)cc1`, the inhibition is 6.8% (inactive). With `CCCCNc1c(-c2cccc(Sc3ccc(OC)cc3)c2)nc2ccccn12` the figure was 17% (inactive).

In the case of `CCc1nc(SCC(=O)NNC(=O)c2ccc(C)cc2)c2ccccc2n1`, the inhibition was 118% (active). As to `CCCCC(=O)NC(c1ccc(OC)c(OC)c1)c1ccc2cccnc2c1O` (stereo not drawn), the inhibition was 26.9% (active).

On to `C=CCNC(=O)CSc1nc2scc(-c3ccco3)c2c(=O)n1CC=C`, for which the inhibition is 31.3% (active). The same measure for `NC(=O)C1CCN(Cc2nc3c(Br)cc(Br)cc3c(=O)[nH]2)CC1`: 41.7% (active); for `COC(=O)Cc1[nH]n(-c2nc3ccccc3s2)c(=O)c1C(C)=Nc1ccc(OC)cc1`: 5.13% (inactive); for `O=C(NC(Nc1nc2ccc([N+](=O)[O-])cc2s1)(C(F)(F)F)C(F)(F)F)c1ccccc1`: 65.9% (active). Consider `O=C(Cc1ccccc1)Nc1cccc(NC(=O)c2ccccc2)c1`, for which the inhibition is 11.2% (inactive). The same measure for `FC(F)(F)c1cccc(NC(=S)OC2CCC23CCC(c2ccccc2)CC3)c1` (stereo not drawn): 15.7% (inactive); for `O=C1CCCC2=C1C(c1cccs1)n1nc(SCc3ccccc3)nc1N2` (stereo not drawn): 20% (inactive). With `O=c1[nH]cccc1-c1nc2ccccc2n1Cc1ccc(Cl)cc1`, the inhibition was 35.3% (active). With `O=C(CC(O)(C(F)(F)F)C(F)(F)F)Nc1ccc(Cl)c(Cl)c1`, the inhibition is 58.3% (active). Turning to `O=C(COC(=O)c1ccccc1SCC(=O)NC1CCCCC1)NC1CCCCC1`, the inhibition is 24.6% (active). In the case of `CC1(C)Cc2ccccc2-c2[nH]c(=S)[nH]c(=O)c21`, the inhibition was 81.8% (active). `COc1ccc(S(=O)(=O)N2CCOCC2)cc1NC(=O)CSc1ncnc2ccccc12`: the inhibition is 92.1% (active). Regarding `Cc1ccnc(NC(=O)C2CCN(S(=O)(=O)c3c(C)c(C)cc(C)c3C)CC2)c1`, the inhibition was 20.7% (inactive). With `CC(=O)Nc1cccc(OCC(=O)/C=C2\N(C)c3ccccc3C2(C)C)c1`, the inhibition is 20.8% (inactive). In the case of `Cc1[nH]n(-c2ccccc2)c(=O)c1/C=N/NC(=O)c1ccoc1C`, the inhibition is 60.1% (active). `CN1/C(=C\C(=O)c2oc3ccccc3c2N)C(C)(C)c2ccccc21`: the inhibition is 49.3% (active). With `N#Cc1ccc(OCC(=O)Nc2nc(-c3ccccn3)cs2)cc1` the figure was 18.7% (inactive); with `CCc1c(C)nc2cc(-c3cccs3)[nH]n2c1=O`, 41.7% (active). As to `CC(=O)N1CCCc2cc(S(=O)(=O)N3CCCC(C(=O)NCc4ccc(Cl)cc4)C3)ccc21` (stereo not drawn), the inhibition was 17.2% (inactive).

`COC(=O)CSc1nc(C2CC2)nc2ccccc12`: the inhibition is 35.9% (active). As to `COc1cc(-n2c(=S)[nH]c3ccc(C)cc3c2=O)c(Cl)cc1Cl`, the inhibition was 46.2% (active). Consider `Cc1ccc(CNC(=O)Nc2nnc([C@H]3C[C@H](O)[C@@H](CO)O3)s2)cc1`, for which the inhibition is -0.76% (inactive). Consider `COc1cccc2sc3cc(NCC[C@@H]4CCCN4C)ccc3c(=O)c12`, for which the inhibition is 46% (active). `Cc1cc2ccccc2n1CCNC(=O)COc1ccc2ccccc2c1`: the inhibition is 48.4% (active). With `Cc1cc2cc(CNC(=O)c3ccc(S(=O)(=O)N4CCOCC4)cc3)ccc2[nH]1`, the inhibition was 15.2% (inactive).

The values are drawn from PubChem BioAssay AID743200 (The Scripps Research Institute Molecular Screening Center, 2013).
